# Reference: ChEMBL document CHEMBL3988442, “University of Dundee, Small-Polar-MMV Screening Library” (2021)
# Target: T1, Aspartate--tRNA(Asp/Asn) ligase (Mycobacterium tuberculosis (strain ATCC 25618 / H37Rv)) (UniProt P9WFW3)
# T1 sequence (whole entry): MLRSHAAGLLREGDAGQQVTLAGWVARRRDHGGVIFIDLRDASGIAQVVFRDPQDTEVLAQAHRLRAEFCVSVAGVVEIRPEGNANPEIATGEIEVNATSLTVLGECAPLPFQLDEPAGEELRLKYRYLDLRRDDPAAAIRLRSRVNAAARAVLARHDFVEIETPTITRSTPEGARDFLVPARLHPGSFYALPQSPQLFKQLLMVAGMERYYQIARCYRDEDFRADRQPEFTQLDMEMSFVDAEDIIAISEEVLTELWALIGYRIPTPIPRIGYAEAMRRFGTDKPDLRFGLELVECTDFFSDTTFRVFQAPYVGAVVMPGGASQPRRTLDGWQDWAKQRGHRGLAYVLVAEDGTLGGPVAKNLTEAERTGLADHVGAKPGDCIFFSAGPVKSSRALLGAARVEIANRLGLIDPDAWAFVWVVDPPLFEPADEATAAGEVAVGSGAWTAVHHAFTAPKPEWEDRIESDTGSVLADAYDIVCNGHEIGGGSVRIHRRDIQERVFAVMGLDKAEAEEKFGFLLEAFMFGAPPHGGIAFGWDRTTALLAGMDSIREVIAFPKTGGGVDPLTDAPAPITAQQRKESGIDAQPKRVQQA
# Experiment: Assay for Asp RNA synthetase-1 from Mycobacterium tuberculosis
# Format: functional
# Parameters: scale not given: in the data most compounds retested in dose-response had high values
# Conditions: 30 µM
row,SMILES,Percent Effect [%]
1,O=C(CCO)N1CCOC2(CCCN(C(=O)c3ccco3)C2)C1 (centres undefined),-4.34
2,CCCS(=O)(=O)N1CCC2(CC1)CN(c1ccccn1)CCO2,2.47
3,CC(=O)N1CCc2c(nc(-c3ccncc3)nc2N(C)CC(O)CO)C1 (centres undefined),-1.07
4,Cc1n[nH]c(=O)c2c(NC(=O)CN3CCOC(C)C3)oc(C)c12 (centres undefined),-3.61
5,COC[C@@]12CC[C@@H](N3CCOCC3)C[C@H]1CCN(c1ncccc1Cl)C2,-2.31
6,CC(Cn1ccnc1)NC(=O)C1(c2ccc3c(c2)OCCO3)CCCC1 (centres undefined),-0.0286
7,Cc1cc(C)cc(OCCC(=O)N2CCCC(n3cncn3)C2)c1 (centres undefined),-4.66
8,N#CCSCCCN1CCN(C(=O)c2ccc(Cl)cc2)CC1,0.593
9,Cc1ccc(C(=O)N2CCSCC2)cc1NC(=O)Cn1cncn1,-1
10,Cc1ncc(CNC(=O)Nc2cc(C(F)(F)F)c[nH]c2=O)s1,2.67
11,Cc1csc(Nc2cc(C3CCCCN3C)nc(C)n2)n1 (centres undefined),-2.66
12,Cn1cc(Cl)cc1C(=O)N1CCN(Cc2ccsc2)CC1,-1.54
13,CNc1nc2c(s1)C(c1c(Cl)cccc1Cl)CC(=O)N2 (centres undefined),50.9
14,c1ccc2oc(CCCN3CCOC(Cn4cccn4)C3)nc2c1 (centres undefined),0.605
15,O=C(c1ccc(F)cc1)N1CCC2(CCCN2CC2CC2)CC1,-2.16
16,Cc1ccc(OC2(C(=O)O)CCN(C(=O)c3nc(C)oc3C)CC2)cn1,-2.19
17,CC[C@H](C)Nc1nccc(-c2cnc3sc(C)c(C)n3c2=O)n1,0.808
18,O=C1COC2(CCN(C(=O)c3ccco3)CC2)CN1Cc1ccccn1,-2.5
19,CC(Cc1ccco1)NC(=O)Nc1ccc(S(C)(=O)=O)nc1 (centres undefined),1.12
